From the supplement of paper PMC3334620
The full ranking holds about 33,000 sequences; the median of “E-score (-0.5 to 0.5)” is about -0.0059, and the highest 2% start at about 0.26. Only a selection was taken, and the highest values are over-represented in it overall.

Target: T1, Cin5 (UniProt P40917)
T1 sequence: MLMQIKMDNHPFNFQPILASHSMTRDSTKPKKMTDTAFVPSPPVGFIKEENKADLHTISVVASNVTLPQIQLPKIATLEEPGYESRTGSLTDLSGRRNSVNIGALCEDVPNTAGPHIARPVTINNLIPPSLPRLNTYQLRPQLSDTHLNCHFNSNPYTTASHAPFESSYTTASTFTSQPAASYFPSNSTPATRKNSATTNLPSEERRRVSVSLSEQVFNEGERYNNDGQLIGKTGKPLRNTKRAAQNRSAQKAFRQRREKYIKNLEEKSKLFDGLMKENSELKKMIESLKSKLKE
Test: PBM E-score (8-mer binding enrichment) (E-score (-0.5 to 0.5)); higher = stronger / more preferred TF binding
Details: protein concentration: 100 nM; construct: GST-full length
Protocol: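 Universal 'all 10-mer' protein binding microarrays (Agilent AMADID 015681) probed with GST-tagged S. cerevisiae TFs (full-length or DBD) made by in vitro transcription/translation (PURExpress), about 100-200 nM. Bound TF was detected with fluorescent anti-GST. Each ungapped 8-mer (which stands for itself and its reverse complement) is scored by the PBM enrichment score (E-score), a modified Wilcoxon-Mann-Whitney statistic from -0.5 to +0.5, computed with the Universal PBM Analysis Suite. Scale: above 0.35 generally sequence-specific binding.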

Going from TAAACTAA to TTAAGTAA, the “PBM E-score” value rises from 0.252 to 0.423.

Going from GAAACTAA to CAAACTAA, the “PBM E-score” value rises from 0.0253 to 0.266.

Going from CTAACTAA to TTAACTAA, the “PBM E-score” value rises from 0.15 to 0.343.

First: CTAAGTAA
Second: ATAACTAA
The “PBM E-score” value of the first is lower: 0.0623 for the first, 0.141 for the second.

First: CAAACTAC
Second: AAAACTAT
The “PBM E-score” value of the first is lower: 0.0495 for the first, 0.2 for the second.

Going from GTAAGTAA to AAAACTAA, the “PBM E-score” value rises from 0.24 to 0.275.

Going from CGACATAG to CTGCAAAC, the “PBM E-score” value falls from 0.00383 to -0.149.

First: AGCTGCCG
Second: GCGGCGCC
The “PBM E-score” value of the first is lower: -0.0554 for the first, 0.115 for the second.

Compared with CACGTGGG, AGGCTGAC is higher in “PBM E-score” value: -0.172 for the first, 0.0576 for the second.

First: AGGCGGAA
Second: GCGCGAGC
The “PBM E-score” value of the first is higher: -0.0282 for the first, -0.0452 for the second.

Compared with GGAATTGA, ACATCATC is higher in “PBM E-score” value: 0.199 for the first, 0.344 for the second.

Compared with ACATCATA, CCATCATC is lower in “PBM E-score” value: 0.258 for the first, 0.0863 for the second.

Going from CCATCATA to GCATCATA, the “PBM E-score” value rises from 0.05 to 0.0947.

First: ACATCATG
Second: CAACTCTG
The “PBM E-score” value of the first is higher: 0.0711 for the first, -0.112 for the second.

Compared with GACGCATC, ACCAAGCC is lower in “PBM E-score” value: 0.00795 for the first, -0.172 for the second.

First: CCCCCCTC
Second: TAACCAAA
The “PBM E-score” value of the first is lower: -0.465 for the first, 0.175 for the second.

Going from AAGGTGAA to CAGGAGGA, the “PBM E-score” value falls from -0.0511 to -0.315.

Compared with TACCCATA, AGCTGATG is higher in “PBM E-score” value: 0.0256 for the first, 0.14 for the second.

Going from AGTATATA to TGTATAAA, the “PBM E-score” value falls from 0.346 to 0.114.

First: AGTATATC
Second: GGTATAAA
The “PBM E-score” value of the first is lower: 0.126 for the first, 0.154 for the second.

Compared with AGTATAAA, AGTATAAG is lower in “PBM E-score” value: 0.282 for the first, 0.239 for the second.

Compared with AGTATAAC, AGTATATG is higher in “PBM E-score” value: -0.129 for the first, 0.183 for the second.

Compared with AGTATAAT, ATTGTCGC is lower in “PBM E-score” value: 0.301 for the first, 0.0313 for the second.

First: GAACCCAC
Second: ATAGTTTA
The “PBM E-score” value of the first is higher: 0.121 for the first, 0.0429 for the second.

Compared with GGGCGGTA, AGCACGAT is higher in “PBM E-score” value: -0.169 for the first, 0.0861 for the second.

Compared with ATATCGCC, ATCTCGCC is higher in “PBM E-score” value: 0.0352 for the first, 0.0516 for the second.

Going from ATCTCGCG to ATATCGAT, the “PBM E-score” value falls from 0.266 to 0.265.

Compared with ATATCGCG, ATATCGAC is lower in “PBM E-score” value: 0.301 for the first, 0.249 for the second.

First: ATATCGAA
Second: ATCTCGCA
The “PBM E-score” value of the first is higher: 0.221 for the first, 0.00313 for the second.

Going from ATATCGCA to CACGTCGC, the “PBM E-score” value falls from -0.00978 to -0.119.

Compared with CTCGACGC, CTTGATTA is higher in “PBM E-score” value: 0.0204 for the first, 0.222 for the second.

Compared with ACTGATTA, GCTGATTA is higher in “PBM E-score” value: 0.249 for the first, 0.279 for the second.

Going from CCTGATTA to ATTGATTC, the “PBM E-score” value falls from 0.252 to 0.128.

First: ATTGATTG
Second: GTTGATTA
The “PBM E-score” value of the first is lower: 0.186 for the first, 0.268 for the second.

Compared with GTTGATGA, ATTGATTA is higher in “PBM E-score” value: 0.154 for the first, 0.317 for the second.

Compared with AAGTTGCC, CGGACGAA is higher in “PBM E-score” value: -0.0351 for the first, 0.15 for the second.

First: CACACACG
Second: TCCCAGAA
The “PBM E-score” value of the first is higher: -0.0573 for the first, -0.129 for the second.

Compared with AATCCGGA, AATGTTCT is lower in “PBM E-score” value: 0.234 for the first, -0.0398 for the second.

First: ATTAATTC
Second: ATTAATCC
The “PBM E-score” value of the first is higher: 0.238 for the first, 0.18 for the second.

Compared with GTTAATCA, CTTAATGA is lower in “PBM E-score” value: 0.239 for the first, 0.0487 for the second.

First: ATTAATCA
Second: ATTAATTG
The “PBM E-score” value of the first is higher: 0.263 for the first, 0.193 for the second.

Going from ATTAATGA to ATTAATTA, the “PBM E-score” value falls from 0.29 to 0.259.

Compared with ATTAATGC, GCCACATA is lower in “PBM E-score” value: 0.19 for the first, 0.064 for the second.

First: ACTGCCCT
Second: CGAAGACA
The “PBM E-score” value of the first is lower: -0.0972 for the first, -0.0454 for the second.

First: ATAACATA
Second: GCAACATA
The “PBM E-score” value of the first is higher: 0.26 for the first, 0.0111 for the second.

Going from ACAACATC to ACAACATA, the “PBM E-score” value rises from 0.0575 to 0.268.

Compared with ATAACATC, ATAACATG is lower in “PBM E-score” value: 0.189 for the first, 0.0972 for the second.

Going from AGATTGAA to CCCAGTTC, the “PBM E-score” value rises from 0.0552 to 0.175.

Going from AACCGTGA to GCATTCCA, the “PBM E-score” value falls from -0.0786 to -0.196.

First: AAAGCATC
Second: CAGACTGG
The “PBM E-score” value of the first is higher: 0.134 for the first, -0.108 for the second.

First: AAAACGGA
Second: AGTAGCCG
The “PBM E-score” value of the first is higher: 0.0411 for the first, 0.0345 for the second.

Going from TATCGATA to GCTCTTAC, the “PBM E-score” value falls from 0.0449 to 0.021.

First: CTCACGCA
Second: GTCACGCA
The “PBM E-score” value of the first is higher: 0.274 for the first, 0.0339 for the second.

First: CTCACGCC
Second: ACAGTAGG
The “PBM E-score” value of the first is lower: -0.0928 for the first, -0.00703 for the second.

First: CAGTGCCG
Second: ATAGTTGG
The “PBM E-score” value of the first is lower: -0.0996 for the first, -0.0107 for the second.

Going from ATAGTTGC to ATAGTTGA, the “PBM E-score” value falls from 0.272 to 0.121.

First: GGTAAGTA
Second: AAAATGGT
The “PBM E-score” value of the first is lower: -0.00023 for the first, 0.216 for the second.

Going from TCTGCACA to ATTACGCA, the “PBM E-score” value rises from -0.00335 to 0.25.

Compared with AGTACGAG, CTTACGAC is higher in “PBM E-score” value: 0.0932 for the first, 0.103 for the second.

First: ATTACGGG
Second: ATTACGGA
The “PBM E-score” value of the first is lower: 0.103 for the first, 0.322 for the second.

First: AGTACGAA
Second: ATTACGAC
The “PBM E-score” value of the first is lower: 0.167 for the first, 0.232 for the second.

Going from GTTACGAA to ATTACGAA, the “PBM E-score” value rises from 0.16 to 0.295.

Going from ATTACGAG to CTTACGAA, the “PBM E-score” value falls from 0.299 to 0.26.

Going from ATTACGGC to GAGGTTAA, the “PBM E-score” value falls from 0.181 to -0.0963.

Compared with AGCAATTC, AGGACCTC is lower in “PBM E-score” value: 0.0771 for the first, -0.0477 for the second.

Compared with CCTTGAGC, ATTCCGAG is higher in “PBM E-score” value: -0.155 for the first, 0.182 for the second.

Going from CAAGTCTA to ATACTGTC, the “PBM E-score” value rises from -0.202 to 0.208.

First: ATACTGAC
Second: ATACTGAT
The “PBM E-score” value of the first is lower: 0.192 for the first, 0.283 for the second.

Compared with TACGCCCA, AAGTACTG is lower in “PBM E-score” value: 0.0142 for the first, -0.0282 for the second.

Going from CAAAAGTC to CGCTTACG, the “PBM E-score” value rises from -0.0102 to 0.379.

First: GCCTTACA
Second: CACTTACG
The “PBM E-score” value of the first is lower: -0.253 for the first, 0.112 for the second.

Compared with TGCTTAAA, TGCTTACA is higher in “PBM E-score” value: 0.102 for the first, 0.305 for the second.

Going from GGCTTACA to AGCTTACG, the “PBM E-score” value rises from 0.332 to 0.337.

Compared with CGCTTACC, ACCTTACG is lower in “PBM E-score” value: 0.15 for the first, 0.0253 for the second.

First: ATCTTACG
Second: TCCTTACA
The “PBM E-score” value of the first is higher: 0.164 for the first, -0.021 for the second.

First: GGCTTACC
Second: ACTTCTAT
The “PBM E-score” value of the first is higher: 0.169 for the first, 0.0803 for the second.

Going from ATATGCGG to CACTGCCA, the “PBM E-score” value falls from 0.148 to -0.0785.

First: CCCCCCCA
Second: CTAGCCTC
The “PBM E-score” value of the first is lower: -0.464 for the first, -0.159 for the second.

Compared with GTACAGCA, ATGCACTA is higher in “PBM E-score” value: -0.134 for the first, -0.0624 for the second.

Going from ATATAGAT to GGAGCTAC, the “PBM E-score” value falls from 0.207 to -0.236.

Compared with AGCTTACT, AGCTTACA is higher in “PBM E-score” value: 0.201 for the first, 0.351 for the second.

First: AGCTTACC
Second: AGCTTATC
The “PBM E-score” value of the first is higher: 0.226 for the first, 0.204 for the second.

First: CGCTTACA
Second: CGCTTAGA
The “PBM E-score” value of the first is higher: 0.315 for the first, -0.0919 for the second.

Going from AGCTTATG to AGCTTATA, the “PBM E-score” value falls from 0.296 to 0.191.

First: CACTTACA
Second: ACCCGATA
The “PBM E-score” value of the first is higher: 0.127 for the first, -0.0171 for the second.

Going from CCCTGTTC to CCTTCTTC, the “PBM E-score” value rises from -0.265 to -0.107.

Going from AGAAGCTG to ACCAAGAT, the “PBM E-score” value rises from -0.049 to 0.146.
